Assay results reported in the supplement of paper PMC12494721.
Counter-ions that a name gives are not always drawn.

What follows are molecules tested on Klebsiella aerogenes DSM 30053 (assay: fold change of Putrescine concentration vs plate DMSO controls (fold change (ratio)); higher = more amine produced, active = hit call of the paper (significant change in both replicates, either direction)). Conditions: incubation time: 27 h, anaerobic, 37 °C;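 for the amine columns active = adjusted P below 0.05 in both replicates with a change the same way and a mean fold change under 0.8 or over 1.25; inactive = the rest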.
How it was run: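 In 80 µL wells, cultures of four gut bacterial strains in mGAM started at OD 0.1 before a 1:1 dilution and grew anaerobically at 37 °C for 27 h. Compounds were added to 20 µM final, except sweeteners at 50 µM final. After extraction of whole cultures with cold acetonitrile/methanol plus 0.1% formic acid and centrifugation, amines were measured by LC–triple-quadrupole MS in dynamic MRM mode against external calibration curves, with within-batch drift correction. Values give fold change over DMSO controls on the same plate, averaged across 2 biological replicates.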

SMILES | fold change of Putrescine concentration
CN[C@H](CC(C)C)C(=O)N[C@H]1C(=O)N[C@@H](CC(N)=O)C(=O)N[C@H]2C(=O)N[C@H]3C(=O)N[C@H](C(=O)N[C@H](C(=O)O)c4cc(O)cc(O)c4-c4cc3ccc4O)[C@H](O)c3ccc(c(Cl)c3)Oc3cc2cc(c3O[C@@H]2O[C@H](CO)[C@@H](O)[C@H](O)[C@H]2O[C@H]2C[C@](C)(N)[C@H](O)[C@H](C)O2)Oc2ccc(cc2Cl)[C@H]1O [Vancomycin hydrochloride] (20 µM) | 1.04 (inactive)
OC[C@H]1OC(O)[C@H](O)[C@H](O)[C@@H]1O (stereo partly drawn) [D-allose] (50 µM) | 1.01 (inactive)
COC1=CC(=O)C[C@@H](C)[C@]12Oc1c(Cl)c(OC)cc(OC)c1C2=O [Griseofulvin] (20 µM) | 0.989 (inactive)
CN1CCN(CCCN2c3ccccc3Sc3ccc(C(F)(F)F)cc32)CC1 [Trifluoperazine dihydrochloride] (20 µM) | 0.955 (inactive)
CCCN(CCC)S(=O)(=O)c1ccc(C(=O)O)cc1 [Probenecid] (20 µM) | 1 (inactive)
C#C[C@]1(O)CC[C@H]2[C@@H]3CCC4=CC(=O)CC[C@@H]4[C@H]3CC[C@@]21C [Norethindrone] (20 µM) | 1.03 (inactive)
NC(=O)c1ncn([C@@H]2O[C@H](CO)[C@@H](O)[C@H]2O)n1 [Ribavirin] (20 µM) | 0.973 (inactive)
Cc1c(O)cccc1C(=O)N[C@@H](CSc1ccccc1)[C@H](O)CN1C[C@H]2CCCC[C@H]2C[C@H]1C(=O)NC(C)(C)C [Nelfinavir mesylate] (20 µM) | 1.02 (inactive)
CC1(C)S[C@@H]2[C@H](NC(=O)Cc3ccccc3)C(=O)N2[C@H]1C(=O)O [Benzylpenicillin sodium] (20 µM) | 1.04 (inactive)
COC(=O)Nc1nc2cc([S+]([O-])c3ccccc3)ccc2[nH]1 (stereo not given) [Oxfendazole] (20 µM) | 1.04 (inactive)
CCCc1nc(C)c2c(=O)nc(-c3cc(S(=O)(=O)N4CCN(CC)CC4)ccc3OCC)[nH]n12 [Vardenafil] (20 µM) | 1.01 (inactive)
NS(=O)(=O)c1cc(C(=O)O)cc(N2CCCC2)c1Oc1ccccc1 [Piretanide] (20 µM) | 1.04 (inactive)
C[C@H]1C[C@@H]2[C@H]([C@@H](O)C[C@@]3(C)[C@H]2CC[C@]3(O)C(=O)CO)[C@@]2(C)C=CC(=O)C=C12 [Methylprednisolone, 6-alpha] (20 µM) | 1.05 (inactive)
Oc1ccc2ccccc2c1N=Nc1ccccc1 [Sudan I (1-phenylazo-2-hydroxynaphthalene)] (20 µM) | 0.893 (inactive)
CC(=O)OCC(=O)[C@@]1(O)CC[C@H]2[C@@H]3CCC4=CC(=O)CC[C@]4(C)[C@H]3[C@@H](O)C[C@@]21C [Cortisol acetate] (20 µM) | 0.993 (inactive)
CCN(CC)CCNc1ccc(CO)c2sc3ccccc3c(=O)c12 [Hycanthone] (20 µM) | 0.993 (inactive)
CC(=O)NC[C@H]1CN(c2ccc(N3CCOCC3)c(F)c2)C(=O)O1 [Linezolid] (20 µM) | 1 (inactive)
NNC(=O)c1ccncc1 [Isoniazid] (20 µM) | 0.991 (inactive)
O=C(NCCO[N+](=O)[O-])c1cccnc1 [Nicorandil] (20 µM) | 1.03 (inactive)
CC(=O)[C@H]1CC[C@H]2[C@@H]3CC=C4C[C@@H](O)CC[C@]4(C)[C@H]3CC[C@]12C [Pregnenolone] (20 µM) | 1.02 (inactive)
OC[C@@H](O)[C@@H](O)[C@H](O)[C@H](O)CO [Mannitol] (50 µM) | 0.996 (inactive)
CC[C@@]1(O)C(=O)OCc2c1cc1n(c2=O)Cc2cc3c(CN(C)C)c(O)ccc3nc2-1 [Topotecan] (20 µM) | 0.994 (inactive)
CCCCc1ncc(/C=C(\Cc2cccs2)C(=O)O)n1Cc1ccc(C(=O)O)cc1 [Eprosartan mesylate] (20 µM) | 1 (inactive)
CCN(CC)CC(=O)Nc1c(C)cccc1C [Lidocaine hydrochloride] (20 µM) | 1.01 (inactive)
CC(C)c1nc(CN(C)C(=O)N[C@H](C(=O)N[C@@H](Cc2ccccc2)C[C@H](O)[C@H](Cc2ccccc2)NC(=O)OCc2cncs2)C(C)C)cs1 [Ritonavir] (20 µM) | 1.01 (inactive)
